The structures appear in SMILES notation. Results with a measured potency or affinity are listed apart. Activity calls are given as the source filed them.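 The calls were made as follows: active = cell killing with a fitted half-effect concentration at or below twice the top valid dose; inconclusive = flat curve with 30 to 70 percent drop, or poor fit; inactive = the rest.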

This test can be described thus: viability loss in HEK293T kidney cells – cell-based, ATP luminescence, cherry-pick, set 6, cytotoxicity control, dose response (AID 1053126). The note with it: CellTiter-Glo ATP luminescence, 72 h; series mostly up to 26 µM.
With `CC(C)OP(=O)(O)NC(=O)c1ccccc1`, the call was inactive.
Next, `Nc1ccc2ccc3cccc[n+]3c2c1`: “inactive”; `CC12CC(c3ccccc3O1)C(C(=O)OCc1ccccc1)C(=O)N2` (stereo not drawn): “inactive”.

For the origin of these results see PubChem BioAssay AID1053126 (Broad Institute, 2014).
